In the supplement of paper PMC10849652:
Targets with a hit are over-represented here; the source holds about 7,900 in all. About 0.6% of all pairs of compound and target were hits. Unmarked numbers belong to inactive results.

Columns and labels:
Experiment in all cases: log2 fold change, soluble protein after heating vs DMSO (PISA); higher = thermal stabilisation; K562 cells, 10 uM, 30 min; active = over 0.2 and 3.5 SD of the protein, either way, in both replicates (recomputed)
IRAK-1-4 Inhibitor I = compound: C1COCCN1CCN2C3=CC=CC=C3N=C2NC(=O)C4=CC(=CC=C4)[N+](=O)[O-] [IRAK-1-4 Inhibitor I]
Method in brief: (§1)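 Aliquots of K562 cells (2×10^6 cells/mL) treated with 10 μM compound for 30 min were heated for 3 min over 48°C-58°C. After pooling and extraction in PBS with 0.5% NP-40 at 4°C, soluble protein from a 21,000xg, 90 min spin was quantified by TMTpro 16plex LC-MS/MS with channel sums equalised. Thermal stability is expressed against control samples, from duplicates, as a log2 fold change.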

ibrutinib = compound: C=CC(=O)N1CCC[C@@H](n2nc(-c3ccc(Oc4ccccc4)cc3)c3c(N)ncnc32)C1 [ibrutinib]
Method in brief: as §1

[1] = compound: CC(=O)c1cnc2ccc(-c3cc(Cl)c(O)c(Cl)c3)nc2c1N[C@H]1CC[C@H](CN(C)C)CC1
Method in brief: as §1

ralimetinib = compound: CC(C)(C)Cn1c(N)nc2ccc(-c3[nH]c(C(C)(C)C)nc3-c3ccc(F)cc3)nc21 [ralimetinib]
Method in brief: as §1

[2] = compound: CC(C)(O)CC(=O)NCCn1ccc2ncnc(Nc3ccc(Oc4cccc(C(F)(F)F)c4)c(Cl)c3)c21
Method in brief: as §1

[3] = compound: CC(C)C1=C2N=C(C=C(N2N=C1)NCC3=CC=CC=C3)NCCCCCCN
Method in brief: as §1

[4] = compound: CC(C)C[C@@H](C=O)NC(=O)[C@H](CC(C)C)NC(=O)[C@H](CC(C)C)NC(=O)OCc1ccccc1
Method in brief: as §1

pinometostat = compound: CC(C)N(C[C@H]1O[C@@H](n2cnc3c(N)ncnc32)[C@H](O)[C@@H]1O)[C@H]1C[C@@H](CCc2nc3cc(C(C)(C)C)ccc3[nH]2)C1 [pinometostat]
Method in brief: as §1

[5] = compound: CC1=C(C(CC(=O)N1)C2=CC=C(C=C2)C(F)(F)F)C(=O)NC3=C(C=C4C(=C3)C=NN4)F
Method in brief: as §1

[6] = compound: CC1=C(C2=C(C=C1)C(=O)C3=CC=CC=C3N2CCCN)C
Method in brief: as §1

[7] = compound: CC1=C(C=C(C=C1)NC(=O)C2=CC(=CC=C2)C(C)(C)C#N)NC3=CC4=C(C=C3)N=CN(C4=O)C
Method in brief: as §1

[8] = compound: CC1=C(C=C(C=C1)NC(=O)C2=CC(=CC=C2)N(C)C)NC(=O)C3=CC=C(C=C3)O
Method in brief: as §1

[9] = compound: CC1=CC=C(C=C1)SC2=C3C=C(SC3=CN=C2)C(=O)N
Method in brief: as §1

[10] = compound: CC1=NC(=CC=C1)C2=C(N=C(N2)C(C)(C)C)C3=CC4=NC=CN=C4C=C3
Method in brief: as §1

Nexturastat A = compound: CCCCN(Cc1ccc(C(=O)NO)cc1)C(=O)Nc1ccccc1 [Nexturastat A]
Method in brief: as §1

vemurafenib = compound: CCCS(=O)(=O)Nc1ccc(F)c(C(=O)c2c[nH]c3ncc(-c4ccc(Cl)cc4)cc23)c1F [vemurafenib]
Method in brief: as §1

[11] = compound: CCCS(=O)(=O)Nc1ccc(F)c(C(=O)c2c[nH]c3ncc(Cl)cc23)c1F
Method in brief: as §1

[12] = compound: CCCc1cc(C)[nH]c(=O)c1CNC(=O)c1cc(-c2ccnc(N3CCN(C)CC3)c2)cc2c1cnn2C(C)C
Method in brief: as §1

givinostat = compound: CCN(CC)Cc1ccc2cc(COC(=O)Nc3ccc(C(=O)NO)cc3)ccc2c1 [givinostat]
Method in brief: as §1

barasertib = compound: CCN(CCCOc1ccc2c(Nc3cc(CC(=O)Nc4cccc(F)c4)[nH]n3)ncnc2c1)CCOP(=O)(O)O [barasertib]
Method in brief: as §1

UniProt O00220, sequence (O00220 whole entry, looked up): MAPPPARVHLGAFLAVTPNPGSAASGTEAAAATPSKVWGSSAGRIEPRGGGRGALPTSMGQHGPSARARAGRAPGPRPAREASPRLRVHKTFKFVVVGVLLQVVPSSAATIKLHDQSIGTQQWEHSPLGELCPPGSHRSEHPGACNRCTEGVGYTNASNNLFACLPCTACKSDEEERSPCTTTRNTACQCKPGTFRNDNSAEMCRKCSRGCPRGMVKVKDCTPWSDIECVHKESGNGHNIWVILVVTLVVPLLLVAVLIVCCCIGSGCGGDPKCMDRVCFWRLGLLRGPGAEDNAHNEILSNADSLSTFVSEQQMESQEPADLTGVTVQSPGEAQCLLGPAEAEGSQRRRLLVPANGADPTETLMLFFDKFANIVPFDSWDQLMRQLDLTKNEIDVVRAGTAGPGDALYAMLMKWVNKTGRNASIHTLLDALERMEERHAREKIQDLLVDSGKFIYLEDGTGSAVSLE
UniProt P49754, sequence (P49754 whole entry, looked up): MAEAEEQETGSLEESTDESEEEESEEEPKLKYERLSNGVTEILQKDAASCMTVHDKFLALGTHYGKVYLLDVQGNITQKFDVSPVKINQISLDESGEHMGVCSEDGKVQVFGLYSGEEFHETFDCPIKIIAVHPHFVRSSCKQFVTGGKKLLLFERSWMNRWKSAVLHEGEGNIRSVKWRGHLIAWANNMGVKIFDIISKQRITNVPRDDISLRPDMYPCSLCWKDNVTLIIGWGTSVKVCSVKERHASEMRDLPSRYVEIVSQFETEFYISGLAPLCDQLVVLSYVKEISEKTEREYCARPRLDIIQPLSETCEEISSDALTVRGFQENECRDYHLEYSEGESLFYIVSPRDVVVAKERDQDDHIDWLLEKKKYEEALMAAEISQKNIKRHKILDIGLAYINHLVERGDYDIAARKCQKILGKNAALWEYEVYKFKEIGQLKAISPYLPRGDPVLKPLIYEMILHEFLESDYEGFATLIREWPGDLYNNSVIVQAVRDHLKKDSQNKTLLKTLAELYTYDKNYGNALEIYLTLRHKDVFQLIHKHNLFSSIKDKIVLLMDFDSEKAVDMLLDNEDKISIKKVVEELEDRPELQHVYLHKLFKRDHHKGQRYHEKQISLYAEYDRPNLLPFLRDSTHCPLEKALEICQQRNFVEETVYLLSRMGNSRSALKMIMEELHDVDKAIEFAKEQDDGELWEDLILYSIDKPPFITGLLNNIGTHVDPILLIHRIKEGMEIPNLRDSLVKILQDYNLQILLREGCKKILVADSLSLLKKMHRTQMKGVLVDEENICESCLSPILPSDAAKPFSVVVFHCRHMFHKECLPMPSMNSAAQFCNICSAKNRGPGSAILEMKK
UniProt P12956, sequence (P12956 whole entry, looked up): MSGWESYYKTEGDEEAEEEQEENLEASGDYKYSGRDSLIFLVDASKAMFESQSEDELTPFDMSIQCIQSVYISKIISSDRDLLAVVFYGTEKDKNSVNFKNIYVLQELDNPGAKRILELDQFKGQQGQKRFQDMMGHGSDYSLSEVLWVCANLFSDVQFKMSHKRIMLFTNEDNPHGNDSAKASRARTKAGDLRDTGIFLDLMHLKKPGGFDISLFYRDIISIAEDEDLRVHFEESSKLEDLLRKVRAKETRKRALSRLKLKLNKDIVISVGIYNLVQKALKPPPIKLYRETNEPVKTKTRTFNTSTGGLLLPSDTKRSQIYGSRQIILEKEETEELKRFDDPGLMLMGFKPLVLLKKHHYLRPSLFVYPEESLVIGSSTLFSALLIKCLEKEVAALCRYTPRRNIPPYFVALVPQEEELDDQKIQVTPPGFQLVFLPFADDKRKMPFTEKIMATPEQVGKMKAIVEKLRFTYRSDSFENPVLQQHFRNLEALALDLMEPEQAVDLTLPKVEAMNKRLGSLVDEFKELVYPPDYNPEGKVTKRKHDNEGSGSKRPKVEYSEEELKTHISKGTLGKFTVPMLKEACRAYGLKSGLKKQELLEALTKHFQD
UniProt P26368, sequence (P26368 whole entry, looked up): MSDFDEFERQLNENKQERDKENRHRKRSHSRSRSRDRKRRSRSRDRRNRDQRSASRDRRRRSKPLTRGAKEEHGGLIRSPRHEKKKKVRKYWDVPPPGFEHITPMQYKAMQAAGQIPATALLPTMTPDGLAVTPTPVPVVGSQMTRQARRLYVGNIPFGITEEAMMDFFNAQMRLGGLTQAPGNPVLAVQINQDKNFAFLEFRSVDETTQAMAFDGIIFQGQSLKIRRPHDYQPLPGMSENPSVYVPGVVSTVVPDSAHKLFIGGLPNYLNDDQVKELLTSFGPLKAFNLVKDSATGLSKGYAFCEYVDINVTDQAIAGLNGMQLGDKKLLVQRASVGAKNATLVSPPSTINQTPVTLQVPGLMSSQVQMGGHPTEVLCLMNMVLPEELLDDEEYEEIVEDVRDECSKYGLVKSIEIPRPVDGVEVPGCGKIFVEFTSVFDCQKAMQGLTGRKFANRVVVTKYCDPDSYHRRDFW
UniProt P57081, sequence (P57081 whole entry, looked up): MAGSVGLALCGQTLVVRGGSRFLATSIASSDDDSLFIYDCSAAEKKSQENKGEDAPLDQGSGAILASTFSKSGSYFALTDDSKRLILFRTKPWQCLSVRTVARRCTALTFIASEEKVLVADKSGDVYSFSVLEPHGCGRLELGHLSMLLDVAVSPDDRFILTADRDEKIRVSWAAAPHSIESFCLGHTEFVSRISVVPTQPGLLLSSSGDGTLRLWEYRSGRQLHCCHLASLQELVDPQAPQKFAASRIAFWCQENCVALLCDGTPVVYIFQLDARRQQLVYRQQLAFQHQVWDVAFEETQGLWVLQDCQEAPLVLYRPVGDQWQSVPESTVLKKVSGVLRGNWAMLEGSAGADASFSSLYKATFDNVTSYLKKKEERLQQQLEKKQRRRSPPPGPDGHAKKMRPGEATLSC
UniProt Q86WV6, sequence (Q86WV6 whole entry, looked up): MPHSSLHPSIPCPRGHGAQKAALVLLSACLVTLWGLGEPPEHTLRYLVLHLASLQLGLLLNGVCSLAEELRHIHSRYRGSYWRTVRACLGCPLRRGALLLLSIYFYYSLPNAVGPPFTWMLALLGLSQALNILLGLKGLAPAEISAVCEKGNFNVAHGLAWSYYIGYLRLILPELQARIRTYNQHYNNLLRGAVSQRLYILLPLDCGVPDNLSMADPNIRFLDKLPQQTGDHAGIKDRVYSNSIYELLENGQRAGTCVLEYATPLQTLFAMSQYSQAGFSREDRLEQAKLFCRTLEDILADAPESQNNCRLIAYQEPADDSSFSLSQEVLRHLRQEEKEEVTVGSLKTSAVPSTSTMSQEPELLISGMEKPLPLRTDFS
UniProt P30291, sequence (P30291 whole entry, looked up): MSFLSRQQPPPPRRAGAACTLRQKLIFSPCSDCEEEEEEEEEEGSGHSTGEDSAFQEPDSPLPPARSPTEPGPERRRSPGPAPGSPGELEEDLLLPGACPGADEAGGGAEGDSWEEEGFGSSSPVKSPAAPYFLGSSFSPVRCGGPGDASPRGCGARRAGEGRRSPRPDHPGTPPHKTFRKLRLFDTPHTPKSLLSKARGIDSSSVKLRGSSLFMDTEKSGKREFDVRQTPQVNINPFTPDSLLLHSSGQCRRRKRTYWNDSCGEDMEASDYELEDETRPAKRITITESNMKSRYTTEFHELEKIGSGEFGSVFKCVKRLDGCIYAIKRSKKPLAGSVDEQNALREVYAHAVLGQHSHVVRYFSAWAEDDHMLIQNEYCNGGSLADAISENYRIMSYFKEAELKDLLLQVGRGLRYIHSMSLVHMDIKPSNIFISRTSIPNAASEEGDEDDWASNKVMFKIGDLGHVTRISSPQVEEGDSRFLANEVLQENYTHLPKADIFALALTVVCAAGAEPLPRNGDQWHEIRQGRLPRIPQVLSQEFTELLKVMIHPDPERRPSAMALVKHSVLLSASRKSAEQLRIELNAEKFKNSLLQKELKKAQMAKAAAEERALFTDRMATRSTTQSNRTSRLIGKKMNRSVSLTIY
UniProt Q9H6R7, sequence (Q9H6R7 whole entry, looked up): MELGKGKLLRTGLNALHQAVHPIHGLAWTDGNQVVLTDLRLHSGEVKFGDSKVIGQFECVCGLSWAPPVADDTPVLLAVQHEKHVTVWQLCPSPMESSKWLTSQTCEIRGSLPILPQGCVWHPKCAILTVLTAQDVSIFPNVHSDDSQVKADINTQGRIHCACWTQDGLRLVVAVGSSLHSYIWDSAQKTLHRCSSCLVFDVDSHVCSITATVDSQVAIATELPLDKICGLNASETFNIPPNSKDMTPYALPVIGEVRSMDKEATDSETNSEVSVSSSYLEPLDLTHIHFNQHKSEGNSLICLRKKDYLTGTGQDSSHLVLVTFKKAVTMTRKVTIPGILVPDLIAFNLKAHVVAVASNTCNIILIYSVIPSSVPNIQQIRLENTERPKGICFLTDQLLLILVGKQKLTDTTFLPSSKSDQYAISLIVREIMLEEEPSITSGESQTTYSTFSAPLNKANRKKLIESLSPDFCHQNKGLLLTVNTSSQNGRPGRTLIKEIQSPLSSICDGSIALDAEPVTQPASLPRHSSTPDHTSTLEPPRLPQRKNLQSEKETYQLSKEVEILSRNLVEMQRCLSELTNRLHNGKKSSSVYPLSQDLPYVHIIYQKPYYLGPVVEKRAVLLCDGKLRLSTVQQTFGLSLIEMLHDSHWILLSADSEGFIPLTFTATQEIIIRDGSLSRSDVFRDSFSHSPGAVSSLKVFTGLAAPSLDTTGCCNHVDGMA
UniProt Q9UL33, sequence (Q9UL33 whole entry, looked up): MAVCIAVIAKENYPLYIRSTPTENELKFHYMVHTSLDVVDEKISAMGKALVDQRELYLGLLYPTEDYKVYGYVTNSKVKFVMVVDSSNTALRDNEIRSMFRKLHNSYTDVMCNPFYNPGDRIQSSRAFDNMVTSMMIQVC
UniProt P51809, sequence (P51809 whole entry, looked up): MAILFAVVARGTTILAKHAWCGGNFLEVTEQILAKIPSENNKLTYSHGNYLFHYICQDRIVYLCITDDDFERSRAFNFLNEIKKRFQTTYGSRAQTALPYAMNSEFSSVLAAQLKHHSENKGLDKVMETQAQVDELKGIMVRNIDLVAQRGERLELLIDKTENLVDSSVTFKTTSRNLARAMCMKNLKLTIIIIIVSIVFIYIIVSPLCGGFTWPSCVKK

Target	log2 fold change (IRAK-1-4 Inhibitor I)	log2 fold change (ibrutinib)	log2 fold change [1]	log2 fold change (ralimetinib)	log2 fold change [2]	log2 fold change [3]	log2 fold change [4]	log2 fold change (pinometostat)	log2 fold change [5]	log2 fold change [6]	log2 fold change [7]	log2 fold change [8]	log2 fold change [9]	log2 fold change [10]	log2 fold change (Nexturastat A)	log2 fold change (vemurafenib)	log2 fold change [11]	log2 fold change [12]	log2 fold change (givinostat)	log2 fold change (barasertib)
TRAPPC2L (UniProt Q9UL33)	-0.013	0.003	-0.004	-0.125	-0.11	-0.083	0.24	0.001	0.062	0.014	0	-0.135	0.133	0.045	0.003	0.076	0.11	0.055	-0.123	0.05
WDR61 (UniProt Q9GZS3)	0.037	-0.015	-0.057	-0.049	0.008	-0.016	-0.009	0.028	0.013	0.004	-0.026	0.024	0.001	-0.027	-0.035	-0.072	-0.115	-0.02	0.026	0.038
WASH2P (UniProt Q6VEQ5)	0.001	-0.049	0.052	0.022	0.048	-0.234 (active)	0.025	-0.016	-0.022	0.026	-0.001	-0.034	0.019	0	0.139	0.03	-0.01	0.026	-0.007	0.043
WDR4 (UniProt P57081)	0.024	-0.052	0.022	-0.033	-0.003	-0.005	-0.072	-0.017	0.019	0.028	-0.112	-0.055	0.173	0.104	0.048	-0.004	0.26 (active)	-0.013	-0.026	-0.023
UHRF1BP1 (UniProt Q6BDS2)	0.007	0.023	-0.034	-0.067	0.097	0.258 (active)	0.03	0.006	0.001	0.029	-0.068	-0.039	-0.012	-0.011	0.043	-0.035	-0.043	-0.022	-0.012	-0.009
TXNRD1 (UniProt Q16881)	0.064	-0.035	-0.062	-0.088	-0.049	-0.013	-0.03	-0.042	-0.011	0.077	0.032	0.006	0.021	0.039	-0.051	0.024	0.007	-0.035	0.011	0.024
XRCC6 (UniProt P12956)	-0.046	-0.057	-0.12	-0.004	-0.124	-0.195	0.074	-0.01	-0.001	-0.008	0.046	-0.051	0.022	0.033	-0.023	0.059	0.138	0.025	0.116	0.086
USP9X (UniProt Q93008)	-0.006	-0.041	-0.011	0.02	-0.117	-0.177	0.01	0.042	0.002	0.038	-0.015	-0.02	-0.009	0.023	0.015	0.019	0.075	0.007	0.025	0.043
TNFRSF10A (UniProt O00220)	0.002	0.034	-0.064	-0.072	-0.073	0.043	0.078	-0.002	-0.003	0.021	0.006	0.035	0.016	-0.015	0.089	-0.073	-0.044	0.004	-0.042	0.016
TMEM173 (UniProt Q86WV6)	0.018	-0.105	0.009	0.067	-0.047	-0.006	0.005	0.012	0.009	0.088	-0.037	-0.01	-0.043	-0.008	-0.212	0.056	-0.043	-0.008	-0.076	0.055
UPF3B (UniProt Q9BZI7)	-0.099	0.158	0.265	0.27	0.057	-0.02	0.19	0.394	-0.002	-0.183	-0.047	-0.004	0	-0.053	0.29	-0.108	-0.069	0.139	0.03	-0.058
VAMP7 (UniProt P51809)	0.018	-0.048	-0.041	-0.022	-0.006	-0.169	-0.001	-0.027	-0.011	0.025	-0.014	0.011	0.053	0.005	-0.069	0.022	-0.01	-0.016	0.011	0.017
TMEM189-UBE2V1 (UniProt I3L0A0)	0.048	0.022	-0.022	0.006	-0.024	0.031	-0.028	-0.046	0.03	0.037	-0.067	0.017	0.006	-0.003	-0.042	-0.005	-0.056	-0.182	0.024	-0.054
VPS41 (UniProt P49754)	-0.002	-0.033	-0.019	0.052	0.019	-0.383 (active)	0.026	0.037	0.003	0.063	0.015	0.003	0.004	-0.028	0.108	-0.051	0.025	-0.03	-0.013	-0.02
TNNC2 (UniProt P02585)	0.042	0.012	0.004	-0.068	0	0.116	0.025	-0.067	-0.005	0.114	-0.064	0.037	0.002	-0.024	-0.011	0	-0.016	-0.045	-0.037	-0.004
USP14 (UniProt P54578)	-0.013	-0.045	-0.004	0.021	-0.028	-0.068	0.044	-0.031	0	0.014	0.023	-0.018	0.01	0.034	-0.069	0.021	0.093	0.012	-0.006	0.032
TPR (UniProt P12270)	0.03	-0.048	0.247	0.058	0.121	0.091	0.024	-0.001	-0.045	-0.122	-0.001	0.023	-0.069	-0.047	-0.048	0.031	0.012	0.003	-0.08	0
WDCP (UniProt Q9H6R7)	-0.01	-0.038	0.078	-0.006	-0.053	0.032	0.014	0.076	0.055	0.023	0.003	0.013	-0.103	-0.023	0.061	-0.087	0.025	-0.004	0.116	-0.06
TMTC3 (UniProt Q6ZXV5)	0.007	-0.033	-0.007	0	0.022	-0.218	0.028	-0.019	-0.008	0.018	-0.05	-0.009	0.019	0.007	0.067	-0.052	0.013	-0.013	-0.032	0.032
WEE1 (UniProt P30291)	0.025	0.013	-1.1 (active)	0.037	-0.034	-0.019	0.296	0.066	0.05	0.263	-0.037	0.02	-0.304	-0.046	0.322	0	0	-0.137	0.037	-0.005
UBA6	-0.038	-0.01	-0.009	-0.002	-0.012	-0.044	-0.025	0.004	-0.044	0.106	0.086	-0.044	0.032	0.02	-0.027	0.057	0.086	0.036	0.015	0.07
U2AF2 (UniProt P26368)	-0.069	0.029	-0.313 (active)	0.03	-0.011	-0.102	0.028	0.03	-0.04	0.192	-0.076	0.005	-0.066	0.047	-0.048	0.031	0.001	-0.028	0.002	-0.015
TMEM263 (UniProt Q8WUH6)	0.083	0	0.026	-0.092	-0.303	-1.03 (active)	0.029	0.001	0.092	0.037	-0.009	-0.015	0.117	0.059	-0.02	-0.051	0.128	-0.138	-0.015	0.054
WASHC2A (UniProt Q641Q2)	-0.002	-0.013	0.054	0.013	0.047	-0.266 (active)	0.025	0.033	-0.004	-0.044	-0.053	-0.012	-0.039	-0.014	0.004	-0.041	-0.005	0.085	0.004	0.032
